High-throughput results as filed in PubChem BioAssay.
GCN5L2 inh = blocks human GCN5L2 histone acetyltransferase; Q92830; GCN5L2 HAT assay, ThioGlo1 CoA-SH fluorescence; Potency, µM (doses to about 58.9 µM), inactives show at the highest dose activity change, negative = inhibition, most hits filed as inhibitors; 390,000 tested, 0.21% active; AID 504327
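Free CoA generated was detected with ThioGlo1 (50uM) fluorescence at Ex340nm/Em540nm, read immediately and after 20 min at room temperature. Enzyme, 20 nM in HEPES pH 7.5 buffer, saw compounds 15 min before adding 75uM H3(1-25) peptide and 70uM acetyl-CoA.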
VDR inhibitor = vitamin D3 receptor (human) inhibition; AID 504847; VDR-SRC2-3 peptide fluorescence polarization, 2 h; P11473; 400,000 tested, 0.93% active; Potency, µM, inactives show max response, negative = inhibition, hits mostly inhibitors
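VDR–SRC2-3 interaction, FP format. Cmpds 23 nl via pintool, brief spin, 2 h ambient incubation.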
TDP1 cell noCPT = qHTS for Inhibitors of human tyrosyl-DNA phosphodiesterase 1 (TDP1): qHTS in cells in absence of CPT. 420,000 tested, 15% active. Potency, µM (series often up to 46.2 µM), inactives show top-dose activity change, negative = growth inhibition, hits mostly inhibitors. AID 686978, 2013. DT40 Tdp1-/- hTDP1 cells, no CPT, ATP luminescence, 48 h; also: nearly all actives have a fitted effect of over 55% in size
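Seeded 400 DT40-hTDP1 cells/well (vehicle DMSO, no 20 nM CPT); pinned compounds; ≥48 hr at 37 °C; CellTiter-Glo luminescence as viability measure.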
TDP1 block = blocks human tyrosyl-DNA phosphodiesterase 1 | Q9NUW8 | Potency, µM (doses to about 130 µM), inactives show top-dose activity change, negative = inhibition, usual class: inhibitors | recombinant TDP1, AlphaScreen DNA substrate cleavage | 350,000 tested, 0.28% active | AID 485290; also: nearly all actives have a fitted effect of over 40% in size
Target sequence (Q9NUW8 whole entry, looked up): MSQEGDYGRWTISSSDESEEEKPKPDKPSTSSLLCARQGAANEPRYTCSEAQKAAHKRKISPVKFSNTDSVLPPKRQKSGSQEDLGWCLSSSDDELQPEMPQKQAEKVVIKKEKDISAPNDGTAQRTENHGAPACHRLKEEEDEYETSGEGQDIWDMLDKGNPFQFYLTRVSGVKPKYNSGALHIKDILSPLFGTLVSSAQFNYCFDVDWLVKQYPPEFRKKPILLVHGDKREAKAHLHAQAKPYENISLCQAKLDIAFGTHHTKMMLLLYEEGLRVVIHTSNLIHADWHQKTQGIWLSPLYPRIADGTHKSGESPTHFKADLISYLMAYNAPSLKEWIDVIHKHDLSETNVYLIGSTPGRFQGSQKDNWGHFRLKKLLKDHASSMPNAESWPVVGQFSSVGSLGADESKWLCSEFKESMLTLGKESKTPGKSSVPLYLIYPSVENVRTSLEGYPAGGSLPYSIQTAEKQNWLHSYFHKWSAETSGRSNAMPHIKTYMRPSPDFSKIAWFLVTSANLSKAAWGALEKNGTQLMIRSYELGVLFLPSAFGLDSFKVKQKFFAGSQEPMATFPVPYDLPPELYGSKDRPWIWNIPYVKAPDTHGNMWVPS
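Enzyme-compound mixtures sat 15 min at room temperature, followed by a 5 min reaction with 15 nM final substrate and 10 min with AlphaScreen beads. Recombinant human Tdp1 was used at 1 nM final.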
PLK1 PBD inh = PLK1 (human) polo-box domain binding inhibition; Potency, µM, inactives show max response, negative = inhibition, actives largely listed as inhibitors; Plk1 PBD binding of FITC phosphopeptide, fluorescence polarization; AID 720504; 360,000 tested, 2.8% active; also: series mostly up to about 57 µM; nearly all actives have a fitted effect of over 65% in size
DT40 TDP1 CPT = growth inhibition of DT40 Tdp1-/-;hTDP1 cells with camptothecin (screen for TDP1 inhibitors) | chicken DT40 Tdp1-/-;hTDP1 cells + 20 nM CPT, ATP luminescence, 48 h | Potency, µM (top dose mostly 46.2 µM), inactives show top-dose activity change, negative = growth inhibition, actives largely listed as inhibitors | 420,000 tested, 12% active; also: nearly all actives have a fitted effect of over 55% in size
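Cell growth measured by CellTiter-Glo luminescence after a minimum 48 h, 37 C compound exposure with 20 nM CPT in Tdp1-knockout DT40 cells stably expressing hTDP1, seeded 400/well; qHTS titration format.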
The depositor's hits bear a star; ? = inconclusive; / = not tested or not shown; [ ] = dose if it differs, or a comment. Hits are enriched below; roughly 18% of the tested compounds scored in any of these assays. Calls follow the shape of the dose curve; as a rule, active = well fitted curve in the direction sought with a large enough effect; inconclusive = small, poorly fitted or top-dose-only effect, or another doubt; inactive = no such curve, though single readings can be large; an effect the other way counts as inactive or inconclusive. % is scaled to controls: 0 for no effect and ±100 for the full control effect; potency is read from the fitted curve at half-maximal effect.

SMILES	GCN5L2 inh	VDR inhibitor	TDP1 cell noCPT	TDP1 block	PLK1 PBD inh	DT40 TDP1 CPT
COc1cc(OC)cc(C(=O)Nc2cccc(NC(=O)c3cc(OC)cc(OC)c3)n2)c1	/	-17%	?	/	-3%	?
C[C@H](CO)N1C[C@H](C)[C@@H](CN(C)Cc2ccc(Cl)c(Cl)c2)Oc2c(NC(=O)CCC(F)(F)F)cccc2C1=O	-12%	-12%	12µM*	3%	-16%	18µM*
CN1CCN(C(=O)c2ccc3c(=O)n(Cc4ccc5c(c4)OCO5)c(=S)[nH]c3c2)CC1	/	0%	13µM*	/	/	22µM*
COc1ccccc1N(C)S(=O)(=O)c1ccc(C(=O)N(C)Cc2cccc(F)c2)cc1	/	/	16µM*	/	8%	16µM*
CN(Cc1ccccc1)C(=O)C1CCN(S(=O)(=O)c2ccc(-n3cnnn3)cc2)CC1	-3%	13%	-10%	/	-2%	5%
c1ccc(-c2ccccc2OCCCCn2ccnc2)cc1	1%	-11%	26µM*	7%	-6%	23µM*
C=CCCC(=O)N1C[C@@H](CO)[C@@H](NC)C[C@H]1c1ccccc1Br	/	/	-2%	/	-21%	-18%
CCOC(=O)c1c(NC(=O)CN2CCCc3ccccc32)sc(C(C)=O)c1C	-6%	-4%	21µM*	0%	-9%	?
COc1cc(=O)n2c(c1C(=O)N(C)Cc1nonc1C)CCN(Cc1ccc(F)cc1)CC2	/	/	-15%	/	/	6%[9.04 µM]
Cc1cccc(Nc2nc(Nc3cccc(C)c3)nc(N3CCOCC3)n2)c1	-8%	-2%	9.2µM*	/	/	15µM*
Cc1nnc(-c2cccc(Br)c2)c2cn(-c3cccc(Br)c3)nc12	-4%	-24%	16µM*	-5%	1%	?
CCn1c(=O)n(CC)c2cc(N3CCCC3)c(NC(=O)c3cccc(Cl)c3)cc21	-7%	-16%	9.2µM*	8%	-14%	15µM*
COc1ccc(CNC(=O)c2ccc(-c3nc(CSc4ccccc4)c(C)o3)cc2)c(OC)c1	2%	16%	-27%	0%	/	-3%
O=C(Nc1ccc(Cl)cc1)N1CCN(c2ccccc2)CC1	-5%	-9%	?	7%	27µM*	?
Oc1ccc(/C=N/Nc2ncc(Cl)cc2Cl)cc1	6%	19%	-26%	/	-8%	-8%
Cc1[nH]n(-c2ccccc2)c(=O)c1Sc1ccc(Cl)cc1	-1%	-1%	?	3%	0%	?
O=C(/C=C/c1ccco1)Nc1ccc(Oc2ccc(Cl)cc2)cc1	-6%	24%	3.3µM*	0%	-7%	4.1µM*
COc1ccc(CCNC[C@@H](O)c2ccc(O)cc2)cc1OC	-1%	-9%	/	-7%[56.1 µM]	/	/
Clc1ccc(-c2csc3ncnc(Sc4nnnn4-c4ccccc4)c23)cc1	/	/	2µM*	/	/	3.5µM*
O=C(O)CNC(=O)CC1S/C(=N/N=C/c2ccccc2O)NC1=O (stereo unspecified)	-5%	?	16µM*	10%	24µM*	21µM*
CCCc1cc(N2CCN(c3cc(Cl)ccc3C)CC2)n2cnnc2n1	-16%	-6%	5.2µM*	7%	/	13µM*
C#CCCCCCCCCCCCc1ccco1	?	35µM*	?	-5%[56.1 µM]	/	6%
COCCCNC(=O)c1cc(C(=O)c2c(-c3c(Cl)cccc3Cl)noc2C)c[nH]1	1%	13%	23µM*	2%	-3%	23µM*
COc1ccc(/C(C)=N/NC(=O)c2ccncc2)cc1[N+](=O)[O-]	-12%	-8%	-4%	/	-1%	2%
COc1ccc(CNC(=O)Cn2ncc3c4ccccc4n(Cc4cccc(Cl)c4)c3c2=O)cc1	-21%	0%	?	-5%	/	?
SMILES	GCN5L2 inh	VDR inhibitor	TDP1 cell noCPT	TDP1 block	PLK1 PBD inh	DT40 TDP1 CPT
COc1ccc(S(=O)(=O)N2CCN(CC(=O)Nc3sccc3C(N)=O)CC2)cc1OC	0%	-6%	23µM*	-2%[56.1 µM]	-5%	?
CC(C)CCNC(=O)CN(C(=O)Cn1nnc(-c2ccccc2F)n1)c1cccc2c1CCCC2	-18%	4%	-6%	4%	-8%	-3%
Cc1cc2nc(-c3ccc(SCc4ccc(C(=O)O)cc4)nc3)[nH]c2cc1C	?	1%	?	22µM*	19µM*	?
O=C(NCc1ccco1)c1cc2c(s1)CSC2	?	?	?	/	13µM*	?
Cc1c(C(=O)OC2CCC(C)CC2)[nH]c2c1C(=O)CC(c1ccc(F)cc1)C2 (stereo unspecified)	-1%	-9%	18µM*	0%[12.3 µM]	/	?
COc1cc(OC)cc(C(=O)NNC(=O)C(CCC(N)=O)NS(=O)(=O)c2ccc(Cl)cc2)c1 (stereo unspecified)	/	6%	18%	/	4%	-12%
N[C@H](CC(=O)O)C(=O)O	-15%	1%	?	-7%	/	-28%
Cc1ccc(NC(=O)Nc2ccon2)cc1	-16%	-9%	-5%	2%	-4%	-19%
N[C@@H](Cc1cc(CP(=O)(O)O)cc(-c2ccccc2Cl)c1)C(=O)O	-26%	-19%	1%	/	/	-17%
COc1ccccc1NC(=O)Cn1c(C)cc(=O)c2cccc(OC)c21	-13%	5%	4.6µM*	0%	2%	2.9µM*
CCOc1ccc(N=C2NC(=O)CS2)cc1	-7%	-10%	9%	/	-14%	-10%
O=C(COC(=O)CCS(=O)(=O)c1ccc(F)cc1)NC1CCCCC1	-1%	-3%	25%	2%	0%	-5%
